Most compounds without a hit are left out; they make up all but 3.9% or so of the library.
GDH-TPI inh – inhibits GDH-TPI coupling enzymes, artifact for Mtb FBA screen; inhibition, % at 4.8 µM; 1.2% of 360,000 active; GDH-TPI coupled enzyme counterscreen, NADH absorbance;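 further: 0% = DMSO wells and 100% = wells lacking the enzyme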
BH1578 lux ind – inducers of Vibrio cholerae quorum light production without autoinducers. V. cholerae BH1578 lux reporter, luminescence, 6 h. 0.16% of 350,000 active. activation, % at 18.7 µM; in the data active means activation mostly above about 9.7%, no sharp cut-off
FBA Mtb inh – inhibits M. tuberculosis FBA enzyme | purified M. tuberculosis FBA, fluorescence read-out | inhibition, % at 1 µM | 2.3% of 360,000 active | AID 588726; in the data active means inhibition above about 27%;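 further: 0% = vehicle and 100% = reference inhibitor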
Target sequence (P9WQA3 whole entry, looked up): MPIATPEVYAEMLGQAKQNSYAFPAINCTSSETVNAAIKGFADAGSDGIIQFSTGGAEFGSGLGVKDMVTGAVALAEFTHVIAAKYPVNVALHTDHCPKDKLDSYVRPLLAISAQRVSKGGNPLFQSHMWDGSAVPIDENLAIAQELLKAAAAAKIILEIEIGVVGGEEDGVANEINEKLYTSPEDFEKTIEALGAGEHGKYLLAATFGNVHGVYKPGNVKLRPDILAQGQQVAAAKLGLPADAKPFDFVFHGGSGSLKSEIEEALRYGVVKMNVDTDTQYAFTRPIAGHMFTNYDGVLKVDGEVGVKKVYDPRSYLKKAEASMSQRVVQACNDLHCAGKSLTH
CCHFV vOTU inh – blocks the CCHF virus ovarian tumor domain protease; CCHFV vOTU protease, Pep-AMC fluorescence; inhibition, % at 11.5 µM; 0.55% of 370,000 active; AID 651958; further: 0% = vehicle wells with enzyme and 100% = no enzyme wells
Starred values were filed as active, the others as inactive; i = inactive; / = not tested or not shown; + = active, no number. Unless noted, no stated cut-off is given here; in the data, active means inhibition above about 30%; inactive means the rest.

SMILES	GDH-TPI inh	BH1578 lux ind	FBA Mtb inh	CCHFV vOTU inh
CC(=O)c1ccc(NC(=O)c2ccc3nc(-c4ccco4)c(-c4ccco4)nc3c2)cc1	23	i	-2	/
CNc1cncc(-c2ccc(CN3CCOCC3)cc2)n1	12	-3	+	-225
Fc1ccc(NCc2ccccc2F)cc1Cl	-2	i	-2	7
CC(NC(=O)/C(C#N)=C/c1ccc(OCC(=O)O)cc1)c1ccccc1 (centres undefined)	37*	0	-2	-8
Cc1cc(C)c2cc(C#N)c(NCCNC(=O)c3ccccn3)nc2c1	/	/	/	-3
CC(=O)c1ccc(N2CCN(S(=O)(=O)c3ccc4ccccc4c3)CC2)cc1	17	-1	-1	-7
COC(=O)c1ccc(S(=O)(=O)N2CCCCCC2)cc1	47*	i	-5	-12
O=C(COC(=O)Cc1c[nH]c2ccccc12)Nc1cc(S(=O)(=O)N2CCOCC2)ccc1Cl	12	-1	2	14
CC(C)c1c(O)ccc2c1CC[C@H]1C(C)(C)CCC[C@]21C	3	0	-3	12
CN(C)c1ccc2nc3ccc(=[N+](C)C)cc-3sc2c1	2	0	-5	24
C(=N\n1cnnc1)/c1cccn1-c1ccccc1	32*	i	-4	-5
CC(=O)N1N=C(c2cccc(NS(C)(=O)=O)c2)CC1c1ccc2c(c1)OCO2 (centres undefined)	4	0	-2	4
CS(=O)(=O)Nc1ccc(C2=NN(S(C)(=O)=O)C(c3ccc4c(c3)OCO4)C2)cc1 (centres undefined)	12	0	141*	-29
O=C(N/N=C/C=C/c1ccc([N+](=O)[O-])cc1)C1COc2ccccc2O1 (centres undefined)	35*	-2	0	20
Fc1ccc(Nc2c(-c3ccco3)nc3ccccn23)cc1	4	i	133*	-105
Cc1ccccc1/C=C/c1cccc[n+]1C	20	i	-1	-5
Cc1ccc(NS(=O)(=O)c2cc(Br)cnc2N)c(Cl)c1	3	0	1	16
Cc1cccn2c(=O)c3cc(C(=O)NCc4cccnc4)c(=N)n(CC4CCCO4)c3nc12 (centres undefined)	6	-1	+	-208
Cc1nc2ccccn2c1C(=O)N/N=C/c1cc(C)n(-c2ccc(Cl)cc2)c1C	36*	1	5	15
Cc1nc(N2CCc3ccccc3C2)[nH]c(=O)c1Cc1ccccc1	-1	1	-2	0
COc1ccc2cc3cc(C(=O)NCCCN4CCOCC4)oc3nc2c1	33*	-1	+	-259
COc1ccc(/C=C/C(=O)O/N=C(\N)c2ccccc2)cc1OC	40*	-1	6	6
N#Cc1nc(-c2ccco2)oc1N1CCN(C(c2ccccc2)c2ccccc2)CC1	16	i	0	-9
Cc1c(C(=O)NCC2CCCO2)oc2ccc3c(c12)C(=O)CC(C)(C)O3 (centres undefined)	19	i	17	-27
Cn1nnnc1SCc1cn2cccnc2n1	-6	0	122*	-41
SMILES	GDH-TPI inh	BH1578 lux ind	FBA Mtb inh	CCHFV vOTU inh
COC(=O)COc1ccc(/C=C2/SC(=O)N(CC(=O)N3CCCC3)C2=O)cc1Br	36*	i	-3	9
CCN(CC)c1nc(Nc2ccccc2)nc(Oc2ccc(=O)[nH]n2)n1	13	-1	2	-2
O=C(Nc1nc2ccc(F)cc2s1)c1cccs1	40*	0	3	-2
O=C(Nc1ccc2c(c1)OCCO2)C1CC(c2ccccc2Cl)=NO1 (centres undefined)	0	-2	8	9
CCn1cc(/C=C(\NC(=O)c2ccc(C)cc2)C(=O)NCCCN2CCOCC2)c2ccccc21	41*	i	1	0
Cc1cc(OC(C)C(=O)NCCc2c[nH]c3ccccc23)c2c(C)cc(=O)oc2c1 (centres undefined)	5	1	3	-2
Nc1nc(-c2cccnc2)nn1C(=O)Cc1ccccc1	6	-3	2	7
CC1CC(C)CN(CCOCCSc2ccccc2)C1 (centres undefined)	9	-5	-1	-12
CCOc1ccc(C2/C(=C(\O)c3ccc4c(c3)OCCO4)C(=O)C(=O)N2CCN2CCOCC2)cc1OC (centres undefined)	34*	i	0	3
Cc1cccc(NC(=O)CS(=O)CC(=O)Nc2cnc3ccccc3c2)c1C (centres undefined)	4	0	2	-2
CCNC(=O)C(=O)NCCC1CCCCN1S(=O)(=O)c1cccs1 (centres undefined)	12	2	130*	-5
Cc1ccc(S(=O)(=O)c2c(N)n(-c3ccccc3)c3nc4ccccc4nc23)cc1	14	0	129*	-57
CCCCNc1c(-c2cccc(SC(C)CC)c2)nc2ccc(Cl)cn12 (centres undefined)	-4	-1	6	-5
Cc1cc(/C=C(\C#N)C(=O)OCC(=O)Nc2ccc(OC(F)F)cc2)c(C)n1CC(C)C	31*	0	0	19

High-throughput results from PubChem.
